Data reported in PubChem BioAssay (NCATS).
“And” between values parts separate entries of the source, which are not always exact repeats. Equal values may be shown once. Inconclusive results are not listed. The source made the active and inactive calls. The call rests on the fitted dose curve; in most records, active means well fitted curve in the direction sought with a large enough effect; inconclusive means small, poorly fitted or top-dose-only effect, or another doubt; inactive means no such curve, though single readings can be large; an effect the other way counts as inactive or inconclusive.

What was measured:
CRL-7250 = normal cell line; assay: Cytotoxic Profiling of Annotated Libraries Using Quantitative High-Throughput Screening (AID 1296008); conditions: Five cell lines viability, CellTiter-Glo ATP luminescence, 48-72 h; max response: active compounds read low; further: nearly all actives have a fitted effect of over 60% in size
Summary of the method: (§1)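 Compounds were pin-transferred onto cells and incubated 48 or 72 hr at 37 degree Celsius, 95% humidity. CellTiter-Glo was added, plates sat 10 min at room temperature, then ATP-coupled luminescence was imaged as the viability read-out.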

HEK293 = assay: as above; conditions: Five cell lines viability, CellTiter-Glo ATP luminescence, 48-72 h; max response: active compounds read low
Summary of the method: as §1

HaCat [1] = assay: as above; conditions: Five cell lines viability, CellTiter-Glo ATP luminescence, 48-72 h; max response: active compounds read low
Summary of the method: as §1

KB-3-1 = assay: as above; conditions: Five cell lines viability, CellTiter-Glo ATP luminescence, 48-72 h; max response: active compounds read low
Summary of the method: as §1

NIH3T3 [2] = assay: as above; conditions: Five cell lines viability, CellTiter-Glo ATP luminescence, 48-72 h; max response: active compounds read low
Summary of the method: as §1

HACAT [3] = assay: qHTS assay to identify novel small-molecules to repurpose for Merkel cell carcinoma treatment (AID 1296009); conditions: MCC and control cell lines, CellTiter-Glo viability, 72 h; at 44.8 µM (top of the series) unless noted; further: nearly all actives have a fitted effect of over 60% in size
Summary of the method: (§2)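 Viability readout: ATP luminescence (CellTiter-Glo) after 72 hr drug exposure at 37 degree celsius. Dose-response format was 8 points for NPC and 11 points for MIPE; data normalized to in-plate controls.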

MCC-13 = assay: as above; conditions: MCC and control cell lines, CellTiter-Glo viability, 72 h; series mostly up to 46 µM
Summary of the method: as §2

MKL-1 = assay: as above; conditions: MCC and control cell lines, CellTiter-Glo viability, 72 h; series mostly up to 46 µM
Summary of the method: as §2

MKL-2 = assay: as above; conditions: MCC and control cell lines, CellTiter-Glo viability, 72 h; series mostly up to 46 µM
Summary of the method: as §2

NIH3T3 [4] = assay: as above; conditions: MCC and control cell lines, CellTiter-Glo viability, 72 h; at 44.8 µM (top of the series) unless noted
Summary of the method: as §2

UISO = assay: as above; conditions: MCC and control cell lines, CellTiter-Glo viability, 72 h; series mostly up to 46 µM
Summary of the method: as §2

WaGa = assay: as above; conditions: MCC and control cell lines, CellTiter-Glo viability, 72 h; series mostly up to 46 µM
Summary of the method: as §2

MCC-26 = assay: as above; conditions: MCC and control cell lines, CellTiter-Glo viability, 72 h; series mostly up to 46 µM
Summary of the method: as §2

HEK293T = assay: as above; conditions: MCC and control cell lines, CellTiter-Glo viability, 72 h; series mostly up to 44.8 µM
Summary of the method: as §2

CASKI = assay: Primary qHTS to identify gynecologic anti-cancer compounds using libraries of approved drugs and bioactive compounds (AID 1345084); conditions: Gynecologic cancer cell panel viability, ATPlite luminescence, 48 h; series mostly up to 57.5 µM; further: nearly all actives have a fitted effect of over 55% in size
Summary of the method: (§3)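 ATP-based viability (ATPlite), 1,000 cells/well, 16 h pre-incubation, 48 h compound at 37 C, 5% CO2, 15 min RT before read.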

Es-2 = assay: as above; conditions: Gynecologic cancer cell panel viability, ATPlite luminescence, 48 h; series mostly up to 57.5 µM
Summary of the method: as §3

HeLa = assay: as above; conditions: Gynecologic cancer cell panel viability, ATPlite luminescence, 48 h; series mostly up to 57.5 µM
Summary of the method: as §3
On the % scale 0 is the no-effect control and ±100 the full control effect.

COc1ccc(CCC(=O)c2c(O)cc(O[C@@H]3O[C@H](CO)[C@@H](O)[C@H](O)[C@@H]3O[C@@H]3O[C@@H](C)[C@H](O)[C@@H](O)[C@@H]3O)cc2O)cc1O
inactive: max response (CRL-7250) -4.09% | max response (HEK293) -11.6% | outcome (HaCat [1]) | max response (KB-3-1) -1.61% | outcome (NIH3T3 [2]) | outcome (HACAT [3]) | Potency (MCC-13) | Potency (MKL-1) | Potency (MKL-2) | outcome (NIH3T3 [4]) | Potency (UISO) | Potency (WaGa)

CN(N=O)C(=O)N[C@H]1C(O)OC(CO)[C@@H](O)[C@H]1O (some centres undefined)
inactive: max response (CRL-7250) -3.47% | max response (HEK293) -7.38% | outcome (HaCat [1]) | max response (KB-3-1) 2.81% | max response (NIH3T3 [2]) -17.4% | outcome (HACAT [3]) | Potency (MCC-13) | Potency (MCC-26) | Potency (MKL-1) | Potency (MKL-2) | Potency (UISO) | Potency (WaGa)

NC1=N[C@H]2[C@H](CS[C@H]2CCCCC(=O)O)N1
inactive: outcome (CRL-7250) | max response (HEK293) -4.7% | outcome (HaCat [1]) | outcome (KB-3-1) | max response (NIH3T3 [2]) -0.4% | outcome (HACAT [3]) inactive [at 17.4 µM] | Potency (MCC-13) | Potency (MKL-1) | Potency (MKL-2) | Potency (UISO) | Potency (WaGa)

CC(=O)O[C@H]1C[C@@H]2CC[C@H]3[C@H]4C[C@H]([N+]5(C)CCCCC5)[C@@H](OC(C)=O)[C@@]4(C)CC[C@@H]3[C@@]2(C)C[C@H]1[N+]1(C)CCCCC1
inactive: max response (CRL-7250) 0.398% | max response (HEK293) 0.173% | outcome (HaCat [1]) | outcome (KB-3-1) | max response (NIH3T3 [2]) -1.21% | outcome (HACAT [3]) | Potency (MCC-13) | Potency (MKL-1) | Potency (MKL-2) | Potency (UISO) | Potency (WaGa)

CCN1CCN(C(=O)N[C@H](C(=O)N[C@@H]2C(=O)N3C(C(=O)O)=C(CSc4nnnn4C)CS[C@@H]23)c2ccc(O)cc2)C(=O)C1=O
inactive: max response (CRL-7250) 2.05% | outcome (HEK293) | max response (HaCat [1]) 2.66% | outcome (KB-3-1) | max response (NIH3T3 [2]) 3.36% | outcome (HEK293T) inactive [at 9.27 µM] | activity change, negative = cytotoxicity (MCC-13) 4.78% [at 9.22 µM] | activity change, negative = cytotoxicity (MCC-26) -6.39% [at 9.22 µM] | activity change, negative = cytotoxicity (MKL-1) 8.33% [at 9.22 µM] | activity change, negative = cytotoxicity (MKL-2) -17.3% [at 9.22 µM] | activity change, negative = cytotoxicity (UISO) -1.23% [at 9.22 µM] | activity change, negative = cytotoxicity (WaGa) -1.78% [at 9.22 µM]

COc1cc(OC)c(NC(=O)Nc2cc(C)on2)cc1Cl
inactive: max response (CRL-7250) -0.274% | max response (HEK293) -18.7% | outcome (HaCat [1]) | max response (KB-3-1) 3.5% | max response (NIH3T3 [2]) 2.83% | outcome (HACAT [3]) | Potency (MCC-13) | Potency (MCC-26) | Potency (MKL-1) | Potency (MKL-2) | Potency (UISO) | Potency (WaGa)

Cc1coc2c1C(=O)C(=O)c1c-2ccc2c(C)cccc12
inactive: max response (CRL-7250) -23.2% | max response (HEK293) -8.46% | outcome (HaCat [1]) | outcome (KB-3-1) | max response (NIH3T3 [2]) -4.31% and -4.38% | outcome (HACAT [3]) | Potency (MCC-13) | Potency (MCC-26) | Potency (MKL-1) | Potency (MKL-2) | Potency (WaGa) | Potency (CASKI) | Potency (Es-2) | Potency (HeLa)
